Reference: PubChem BioAssay AID1159580 (chemical genetic matrix, 2015)
Screen size: about 5,500 compounds; about 2,000 (36%) were called active. About 18% were inconclusive and are not listed. No stated cut-off is given here; in the data, active means normalized growth mostly below about 0.91 (no sharp cut-off); inconclusive means no clear call, values can overlap the other calls; inactive means mostly above about 0.92. The list shows a part of the results.

Test: chemical genetic growth profiling, strain panel (AID 1159580);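 further: tested at 20 µM; growth read once vehicle control cultures reached saturation at 30 °C; 1 = growth at the plate median or of vehicle wells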
Settings: growth OD

Measured: normalized growth

O=C(O)CN1C(=O)c2cccc3cccc(c23)C1=O
inactive: S. cerevisiae deletion strains, locus YJR043C, strain POL32, stronger effect = lower value 1.03 | S. cerevisiae deletion strains, locus YJR066W, strain TOR1, stronger effect = lower value 0.975 | S. cerevisiae deletion strains, locus YKL009W, strain mrt4, stronger effect = lower value 0.987 | S. cerevisiae deletion strains, locus YKL068W, stronger effect = lower value 0.991 | S. cerevisiae deletion strains, locus YKL085W, strain MDH1 (second series), stronger effect = lower value 0.978 | S. cerevisiae deletion strains, locus YKL085W, strain MDH1, stronger effect = lower value 0.978 | S. cerevisiae deletion strains, locus YKL160W, strain elf1, stronger effect = lower value 0.956 | S. cerevisiae deletion strains, locus YKL190W, strain CNB1, stronger effect = lower value 1 | S. cerevisiae deletion strains, locus YKR001C, strain vps1, stronger effect = lower value 1.01 | S. cerevisiae deletion strains, locus YKR026C, strain gcn3, stronger effect = lower value 0.996 | S. cerevisiae deletion strains, locus YKR091W, strain srl3, stronger effect = lower value 0.986 | S. cerevisiae deletion strains, locus YLL001W, strain dnm1, stronger effect = lower value 0.966 | S. cerevisiae deletion strains, locus YLL026W, stronger effect = lower value 0.996 | S. cerevisiae deletion strains, locus YLL041C, strain sdh2, stronger effect = lower value 0.983 | S. cerevisiae deletion strains, locus YLR027C, strain aat2, stronger effect = lower value 0.996 | S. cerevisiae deletion strains, locus YLR039C, strain RIC1, stronger effect = lower value 1 | S. cerevisiae deletion strains, locus YLR058C, strain SHM2, stronger effect = lower value 1 | S. cerevisiae deletion strains, locus YLR102C, strain apc9, stronger effect = lower value 0.986 | S. cerevisiae deletion strains, locus YLR113W, strain HOG1, stronger effect = lower value 0.935 | S. cerevisiae deletion strains, locus YLR221C, strain rsa3, stronger effect = lower value 0.977 | S. cerevisiae deletion strains, locus YLR258W, strain gsy2, stronger effect = lower value 0.988 | S. cerevisiae deletion strains, locus YLR262C, strain YPT6 (second series), stronger effect = lower value 0.947 | S. cerevisiae deletion strains, locus YLR262C, strain YPT6, stronger effect = lower value 0.985 | S. cerevisiae deletion strains, locus YLR268W, strain sec22, stronger effect = lower value 0.983 | S. cerevisiae deletion strains, locus YLR320W, strain mms22, stronger effect = lower value 0.944 | S. cerevisiae deletion strains, locus YLR330W, strain CHS5, stronger effect = lower value 0.989 | S. cerevisiae deletion strains, locus YLR342W, strain FKS1 (second series), stronger effect = lower value 1.02 | S. cerevisiae deletion strains, locus YLR342W, strain FKS1, stronger effect = lower value 0.978 | S. cerevisiae deletion strains, locus YLR357W, strain rsc2, stronger effect = lower value 0.965 | S. cerevisiae deletion strains, locus YLR370C, strain arc18, stronger effect = lower value 0.973 | S. cerevisiae deletion strains, locus YLR371W, strain rom2, stronger effect = lower value 0.989 | S. cerevisiae deletion strains, locus YLR384C, strain iki3, stronger effect = lower value 0.973 | S. cerevisiae deletion strains, locus YLR418C, strain cdc73, stronger effect = lower value 0.988 | S. cerevisiae deletion strains, locus YML016C, strain PPZ1, stronger effect = lower value 1 | S. cerevisiae deletion strains, locus YML032C, strain rad52, stronger effect = lower value 1 | S. cerevisiae deletion strains, locus YML120C, strain ndi1, stronger effect = lower value 0.958 | S. cerevisiae deletion strains, locus YML124C, strain tub3, stronger effect = lower value 0.999 | S. cerevisiae deletion strains, locus YMR058W, strain fet3, stronger effect = lower value 0.98 | S. cerevisiae deletion strains, locus YMR078C, strain ctf18, stronger effect = lower value 0.982 | S. cerevisiae deletion strains, locus YMR125W, strain sto1, stronger effect = lower value 0.979 | S. cerevisiae deletion strains, locus YMR129W, stronger effect = lower value 0.996 | S. cerevisiae deletion strains, locus YMR205C, strain PFK2, stronger effect = lower value 0.954 | S. cerevisiae deletion strains, locus YMR223W, strain ubp8, stronger effect = lower value 0.977 | S. cerevisiae deletion strains, locus YMR231W, strain pep5, stronger effect = lower value 0.992 | S. cerevisiae deletion strains, locus YMR307W, strain GAS1, stronger effect = lower value 1.01 | S. cerevisiae deletion strains, locus YNL067W, strain RPL9B, stronger effect = lower value 1.05 | S. cerevisiae deletion strains, locus YNL071W, strain lat1, stronger effect = lower value 0.933 | S. cerevisiae deletion strains, locus YNL153C, strain GIM3, stronger effect = lower value 1.08 | S. cerevisiae deletion strains, locus YNL183C, strain NPR1, stronger effect = lower value 0.953 | S. cerevisiae deletion strains, locus YNL209W, strain ssb2, stronger effect = lower value 0.986 | S. cerevisiae deletion strains, locus YNL233W, strain BNI4, stronger effect = lower value 1.03 | S. cerevisiae deletion strains, locus YNL248C, strain rpa49, stronger effect = lower value 0.969 | S. cerevisiae deletion strains, locus YNL250W, strain rad50, stronger effect = lower value 0.941 | S. cerevisiae deletion strains, locus YNL271C, strain bni1, stronger effect = lower value 0.998 | S. cerevisiae deletion strains, locus YNL298W, strain CLA4, stronger effect = lower value 0.984 | S. cerevisiae deletion strains, locus YNL307C, strain MCK1, stronger effect = lower value 0.994 | S. cerevisiae deletion strains, locus YNL322C, strain KRE1 (second series), stronger effect = lower value 0.987 | S. cerevisiae deletion strains, locus YNR049C, strain mso1, stronger effect = lower value 0.981 | S. cerevisiae deletion strains, locus YNR052C, strain pop2, stronger effect = lower value 0.969 | S. cerevisiae deletion strains, locus YOL006C, strain TOP1, stronger effect = lower value 1.08 | S. cerevisiae deletion strains, locus YOL012C, strain htz1 0.878 | S. cerevisiae deletion strains, locus YOL147C, strain pex11, stronger effect = lower value 0.988 | S. cerevisiae deletion strains, locus YOR001W, strain rrp6, stronger effect = lower value 0.974 | S. cerevisiae deletion strains, locus YOR061W, strain CKA2, stronger effect = lower value 1.01 | S. cerevisiae deletion strains, locus YOR069W, strain VPS5, stronger effect = lower value 0.998 | S. cerevisiae deletion strains, locus YOR070C, strain gyp1, stronger effect = lower value 0.99 | S. cerevisiae deletion strains, locus YOR080W, strain dia2, stronger effect = lower value 0.989 | S. cerevisiae deletion strains, locus YOR083W, strain WHI5, stronger effect = lower value 0.967 | S. cerevisiae deletion strains, locus YOR106W, strain vam3, stronger effect = lower value 0.955 | S. cerevisiae deletion strains, locus YOR136W, strain idh2, stronger effect = lower value 0.991 | S. cerevisiae deletion strains, locus YOR144C, strain elg1, stronger effect = lower value 0.987 | S. cerevisiae deletion strains, locus YOR184W, strain ser1, stronger effect = lower value 1.02 | S. cerevisiae deletion strains, locus YOR231W, strain MKK1, stronger effect = lower value 0.977 | S. cerevisiae deletion strains, locus YOR265W, strain rbl2, stronger effect = lower value 0.985 | S. cerevisiae deletion strains, locus YOR270C, strain vph1, stronger effect = lower value 0.876 | S. cerevisiae deletion strains, locus YOR290C, strain snf2, stronger effect = lower value 0.943 | S. cerevisiae deletion strains, locus YOR316C, strain cot1, stronger effect = lower value 0.992 | S. cerevisiae deletion strains, locus YPL051W, strain arl3, stronger effect = lower value 0.97 | S. cerevisiae deletion strains, locus YPL078C, strain atp4, stronger effect = lower value 0.976 | S. cerevisiae deletion strains, locus YPL106C, strain sse1, stronger effect = lower value 0.954 | S. cerevisiae deletion strains, locus YPL240C, strain hsp82, stronger effect = lower value 0.98 | S. cerevisiae deletion strains, locus YPL256C, strain CLN2, stronger effect = lower value 0.961 | S. cerevisiae deletion strains, locus YPR119W, strain clb2, stronger effect = lower value 0.987 | S. cerevisiae deletion strains, locus YPR141C, strain kar3, stronger effect = lower value 0.994 | S. cerevisiae deletion strains, locus YPR163C, strain tif3, stronger effect = lower value 0.99 | S. cerevisiae deletion strains, locus YPR167C, strain met16, stronger effect = lower value 0.986 | S. cerevisiae deletion strains, strain wtn01, stronger effect = lower value 0.976 | S. cerevisiae strains, strain wild type, stronger effect = lower value 1
